Sampled rows, rich in hits. Any-hit rate of the full collection: about 2.4%.
STAT1 inh: inhibitors of IFN-gamma induced STAT1 signaling. NIH 3T3 STAT1-luciferase reporter, luminescence. inhibition, % at 5.5 µM. hit rate 0.35% among 200,000;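 active = inhibition above a set limit, the mean inhibition across all tested compounds plus 3 SD, cut at about 34% in these data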
HSP90 refold inh: blocks HSP90-mediated luciferase refolding in reticulocyte lysate | inhibition, % at 5.6 µM | hit rate 0.91% among 290,000 | Rabbit reticulocyte lysate, luciferase refolding luminescence, 3 h | AID 1789;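 active = inhibition above the screen-wide mean plus 3 SD, computed separately per campaign, cut at about 16% in these data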;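 also: inhibitors lower the luminescence because luciferase stays unfolded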
HSF1 inhib: HSF1 inhibition. activity change, negative = inhibition, % at 7.5 µM (by protocol). hit rate 0.77% among 300,000. AID 2098. NIH3T3-HGL HSE-luciferase, MG132-induced, luminescence 8 h; stronger effect = lower value;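 active = more than half of replicate wells show activity change below -50%, luminescence cut by over half; inconclusive = some wells, but at most half, below -50%; inactive = no replicate well below -50%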;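 also: luciferase reports HSF-1 transcriptional activity via heat shock element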
PPC-1+TRAIL kill: kills PPC-1 cancer cells in the presence of TRAIL; hit rate 0.41% among 220,000; PPC-1 cells + TRAIL, ATPLite viability luminescence; cell killing (% activity), % at 4 µM or 5 µM; AID 1443;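 active = cell killing above 50% in the first pass at 4 µM, then a duplicate retest at 5 µM averaging 50% or more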
STAT3 inh: reduces IL-6 driven STAT3 reporter signal; U3A cells, IL-6 STAT3-luciferase reporter, luminescence; host cell line lacks STAT1; inhibition, % at 5.5 µM; hit rate 0.89% among 190,000; AID 862;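 active = inhibition above the mean inhibition across all screened compounds plus 3 SD, cut at about 44% in these data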
TRAIL sens C8: caspase-8 TRAIL sensitization. inhibition (viability loss, TRAIL sensitization), % at 10 µM. NB7+C8 cells + TRAIL, ATPlite viability luminescence. hit rate 1% among 360,000;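 active = compounds causing at least 50% loss of cell viability in the single-dose screen, relative to plate controls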
Large screens that a line does not name were inactive.

COc1ccc(C(CNC(=O)CCNS(=O)(=O)c2ccccc2)N2CCOCC2)cc1 (centres undefined)	none (no result: STAT1 inh, HSP90 refold inh, HSF1 inhib, PPC-1+TRAIL kill, STAT3 inh)
Cc1ccc(OCCC(=O)Nc2cc(S(=O)(=O)N3CCOCC3)ccc2N2CCCC2)cc1	none (no result: STAT1 inh, HSP90 refold inh, HSF1 inhib, PPC-1+TRAIL kill, STAT3 inh)
Cc1ccc(-c2nn3c(C)nnc3s2)cc1NC(=O)c1ccc(-c2ccc(Cl)cc2Cl)o1	TRAIL sens C8 60 (no result: HSF1 inhib)
COc1cc(NC(=O)CSc2nc(C)cs2)cc(OC)c1	HSF1 inhib -81
Cc1ccnc(NC(=O)c2oc3ccccc3c2C)c1	TRAIL sens C8 66 (no result: STAT1 inh, HSP90 refold inh, PPC-1+TRAIL kill, STAT3 inh)
O=C(c1cccs1)n1nc(-c2ccco2)nc1SCc1ccccc1	HSF1 inhib -53.6 (no result: TRAIL sens C8)
CN(C)C(CNC(=S)Nc1cccc(Cl)c1)c1ccccc1 (centres undefined)	none (no result: PPC-1+TRAIL kill)
CCOC(=O)C(=CNc1cc(C)ccc1[N+](=O)[O-])C(=O)OCC	none (no result: STAT1 inh, STAT3 inh)
O=C(Nc1ccc(S(=O)(=O)NCC2CCCO2)cc1)c1ccccc1 (centres undefined)	HSF1 inhib -64.6
CCCCNC(=O)C1(C)CCN1C(=O)c1cc(OC)ccc1Br (centres undefined)	none (no result: STAT1 inh, HSP90 refold inh, HSF1 inhib, PPC-1+TRAIL kill, STAT3 inh)
O=c1c2c(nc3cc(-c4ccc(F)cc4)[nH]n13)CCC2	none
O=C(NCc1cc(Cl)cc(Cl)c1)c1csc([C@@H]2O[C@H](CO)[C@H](O)[C@H](O)[C@H]2O)n1	none (no result: STAT1 inh, HSP90 refold inh, HSF1 inhib, PPC-1+TRAIL kill, STAT3 inh)
Cc1cccc(C)c1NC(=O)CN1C(=O)NC(C)(CCc2ccccc2)C1=O (centres undefined)	HSF1 inhib -91
COc1cccc(S(=O)(=O)N(C)C[C@H]2Oc3ncc(Br)cc3C(=O)N([C@@H](C)CO)C[C@@H]2C)c1	none (no result: STAT1 inh, HSP90 refold inh, HSF1 inhib, PPC-1+TRAIL kill, STAT3 inh)
CNC(=O)c1c(C)[nH]c(=S)c(C#N)c1-c1ccco1	none (no result: STAT1 inh, STAT3 inh)
CCCCn1c(CCl)nc2cc(S(=O)(=O)N3CCOCC3)ccc21	TRAIL sens C8 68.6 (no result: STAT1 inh, HSP90 refold inh, HSF1 inhib, PPC-1+TRAIL kill, STAT3 inh)
CCC(C)CN1C(=O)CSCC1(C)C(=O)NC(C)C (centres undefined)	none (no result: STAT1 inh, HSP90 refold inh, HSF1 inhib, PPC-1+TRAIL kill, STAT3 inh)
O=C(COc1cc(F)ccc1[N+](=O)[O-])Nc1cc(S(=O)(=O)N2CCCC2)ccc1Cl	TRAIL sens C8 52 (no result: STAT1 inh, HSP90 refold inh, HSF1 inhib, PPC-1+TRAIL kill, STAT3 inh)
Cc1ccc(S(=O)(=O)N2C[C@H]3C(=O)C[C@@H]4C(=O)N(c5ccccc5)C(=O)[C@@H]4[C@@H]3C[C@H]2c2cccc(Cl)c2)cc1	none (no result: STAT1 inh, HSP90 refold inh, HSF1 inhib, PPC-1+TRAIL kill, STAT3 inh)
CCN(CCN(C)C)C(=O)C1CCN(S(=O)(=O)c2c(C)noc2/C=C/c2ccccc2F)CC1	none (no result: STAT1 inh, PPC-1+TRAIL kill, STAT3 inh)
O=C1C(Cc2ccccc2)Nc2ncnc(N3CCN(c4ccccc4)CC3)c2N1Cc1ccccc1 (centres undefined)	HSF1 inhib -66.9 (no result: STAT1 inh, HSP90 refold inh, PPC-1+TRAIL kill, STAT3 inh)
COc1cccc(C(=O)Nc2nnc(SCC(=O)NC3CCCC3)s2)c1	TRAIL sens C8 57.3 (no result: STAT1 inh, PPC-1+TRAIL kill, STAT3 inh)
CC1(c2nnnn2-c2ccc3c(c2)OCCO3)CCC(=O)N1CCOc1ccccc1 (centres undefined)	none (no result: STAT1 inh, HSP90 refold inh, HSF1 inhib, PPC-1+TRAIL kill, STAT3 inh)
COc1cccc2c1nc(C)c1cc(C)oc12	none
N#CC1=C(N)OC2=C(C(=O)CC(c3ccccc3)C2)C1c1ccoc1 (centres undefined)	PPC-1+TRAIL kill 85.2
CC(=O)C1=C(O)C(=Cc2ccccc2)OC1=O	none (no result: STAT1 inh, HSP90 refold inh, HSF1 inhib, PPC-1+TRAIL kill, STAT3 inh)
O=c1[nH]c2ccccc2cc1-c1nnn(-c2ccc(F)cc2)n1	TRAIL sens C8 61.9 (no result: STAT3 inh)
NC(=S)n1[nH]c(-c2ccc([N+](=O)[O-])cc2)c(N=Nc2cccc([N+](=O)[O-])c2)c1=O	TRAIL sens C8 52.9
Cc1ccccc1NC(=O)c1c(C)[nH]c(=S)c(C#N)c1-c1ccco1	PPC-1+TRAIL kill 60
O=C(Nc1ccccc1)C1=C[C@H](c2ccccc2)C[C@H](OCc2ccc(CO)cc2)O1	none (no result: STAT3 inh)
Fc1ccc(C2N(c3ccccc3)C(=S)N3CCCN23)cc1 (centres undefined)	none (no result: STAT1 inh, STAT3 inh)
CCOc1ccccc1/C=C/c1onc(C)c1S(=O)(=O)N1CCC(C(=O)N(CC)CC)CC1	HSF1 inhib -60 (no result: STAT1 inh, PPC-1+TRAIL kill, STAT3 inh)
CCOc1ccc2oc(C(=O)Nc3cc(C)ccn3)c(C)c2c1	TRAIL sens C8 70 (no result: STAT1 inh, HSP90 refold inh, PPC-1+TRAIL kill, STAT3 inh)
CC(=O)c1c(C)[nH]c(C(=O)OCc2c(F)cccc2Cl)c1C	none
Cc1c(Cl)cccc1NC(CC(=O)c1ccccc1)C(=O)O (centres undefined)	none
COC(=O)c1c(-c2ccc(OC)cc2)sc2ccc(N3CCOCC3)cc12	none (no result: STAT1 inh, HSP90 refold inh, HSF1 inhib, PPC-1+TRAIL kill, STAT3 inh)
CCCCCCCCNc1ncnc2ccccc12	STAT3 inh 88.6
CSc1nnc(NC(=O)c2nc(S(=O)(=O)Cc3cccc(C)c3)ncc2Cl)s1	HSF1 inhib inconclusive, TRAIL sens C8 84.3 (no result: STAT1 inh, PPC-1+TRAIL kill, STAT3 inh)
COc1cccc(-n2c(SCC(=O)NCC3CCCO3)nc3c(c2=O)SCC3)c1 (centres undefined)	HSF1 inhib -71.7 (no result: STAT1 inh, PPC-1+TRAIL kill, STAT3 inh)
COc1ccccc1NC(=O)N(C)C[C@@H]1OCc2cnnn2CCCC(=O)N([C@@H](C)CO)C[C@@H]1C	none (no result: STAT1 inh, HSP90 refold inh, HSF1 inhib, PPC-1+TRAIL kill, STAT3 inh)
O=C(Nc1ccc(S(=O)(=O)NCCc2ccccc2)cc1)c1ccncc1	none (no result: STAT1 inh, PPC-1+TRAIL kill, STAT3 inh)
CCCCNC(=O)Cn1cnc2sc(C)c(S(=O)(=O)N3CCN(c4ccccc4OC)CC3)c2c1=O	none (no result: STAT1 inh, PPC-1+TRAIL kill, STAT3 inh)
CCOC(=O)C(C(=O)OCC)c1cc(Br)c2noc3c2c1C(=O)c1ccccc1-3	TRAIL sens C8 93.3
O=C(O)C1CCCCC1C(=O)Nc1cccc(C(=O)N2CCCCC2)c1 (centres undefined)	HSF1 inhib -56.1
Cn1c(N)c(C(=O)Nc2ccc(-c3ccccc3)cc2)sc1=S	HSF1 inhib -52 (no result: STAT1 inh, STAT3 inh)

Bioassay records (PubChem BioAssay)
